Measurements reported in PubChem BioAssay (NCATS).
“And” between values parts separate entries of the source, which are not always exact repeats. Identical values can stand only once. Inconclusive results are not listed. Some structures have more than one record in an assay (separate samples or runs), and their calls can disagree. The source made the active and inactive calls. Unless noted, calls come from the whole dose curve; as a rule, active = well fitted curve in either direction with a large enough effect (not every such curve was filed as active); inconclusive = small, poorly fitted or top-dose-only effect, or another doubt; inactive = flat fitted curve, though single readings scatter.

Tests used:
[1] = Cell Viability - BJ (AID 421; calls by dose curve;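 note: potency is the fitted concentration of half-maximal effect; cells exposed to compound for 40 hours at 37 °C before readout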); details: BJ fibroblast viability, qHTS
In short: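 Luminescent ATP signal (CellTiter-Glo, 20 min at room temperature) served as the read-out of viable BJ cells after 40 hours of compound treatment. Responses were scaled between DMSO and 100 uM tamoxifen, and AC50 values were obtained by Hill modeling.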

[2] = Cell Viability - Hek293 (AID 427;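 active = compounds whose dose-response curve shows a full or clear partial loss of cell viability, called from curve shape rather than a numeric limit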;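 note: potency is the fitted concentration of half-maximal effect; cells exposed to compound for 40 hours at 37 °C before reading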); details: qHTS
In short: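 Luminescent ATP read-out (CellTiter-Glo, 20 min RT) after 40 hr compound exposure at 37 °C in complete medium. Signal normalized to DMSO (basal) and 100 uM tamoxifen (100% inhibition); concentration-response fitted with the standard Hill equation to give AC50.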

[3] = Cell Viability - HepG2 (AID 433; calls by dose curve;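 note: potency is the fitted concentration of half-maximal effect; potency for ATP loss meaning cytotoxicity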); details: qHTS
In short: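 ATP luminescence (CellTiter-Glo) after 40 h compound exposure, 37 °C, HepG2, 1500 cells/well, complete medium. Normalized: DMSO = basal, 100 uM tamoxifen = 100% inhibition. AC50 via standard Hill equation.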

[4] = Cell Viability - MRC5 (AID 434; calls by dose curve;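 note: potency is the fitted concentration of half-maximal effect; cells exposed to compound for 40 hours at 37 °C; potency reflects cytotoxicity seen as loss of intracellular ATP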); details: MRC5 lung fibroblast viability, qHTS
In short: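 qHTS cytotoxicity in human lung fibroblast MRC5 cells; 40 hr treatment, 37 °C; cellular ATP by luciferase luminescence; DMSO = 0%, 100 uM tamoxifen = 100% inhibition; Hill-fit AC50.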

[5] = Cell Viability - SK-N-SH (AID 435; calls by dose curve; note: potency is the fitted concentration of half-maximal effect); details: SK-N-SH neuroblastoma cell viability qHTS
In short: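 CellTiter-Glo ATP luminescence, 20 min RT read; cells pre-plated 5 hr, compound 40 hr at 37 °C, 1500 cells/well, complete medium. Normalized DMSO = 0, 100 uM tamoxifen = 100% inhibition; Hill-fit AC50.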

[6] = AP1 Signaling Pathway (AID 357); details: ME-180 AP-1-bla reporter, EGF-induced, beta-lactamase ratio, 5 h; series mostly up to 17.2 µM;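 note: ME-180 reporter cells stimulated with EGF at its EC50 level; % is set by controls: 0 for no effect and ±100 for the full control effect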
In short: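 Read-out was the 460nm/530nm emission ratio (excitation 405nm) after CCF4 loading for 2.5 hours at room temperature. Cells carried an AP-1-driven beta-lactamase reporter, were stimulated with EC50 EGF plus compound for 5 hours, and AC50 values came from titrations.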

[7] = NFAT Signaling Pathway (AID 444); details: Jurkat NFAT-bla M1, carbachol, beta-lactamase ratio, 5 h;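 note: carbachol stimulus at about its EC50 of 1 µM final; % is set by controls: 0 for no effect and ±100 for the full control effect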
In short: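 Read-out: CCF4 FRET ratio (460 nm/530 nm) after 1 h RT dye loading, used for %activity and AC50 from titration series. Cells: Jurkat NFAT-β-lactamase/M1 line, treated with compound plus 1 uM carbachol for 5 h, 37 °C.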

[8] = Stat Signaling Pathway (AID 446); details: ME-180 SIE beta-lactamase reporter, IL-6 stimulated, 5 h; series mostly up to 17.2 µM;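 note: ME-180 cervical cancer cells given 40 pM IL-6 alongside compound; SIE-controlled beta-lactamase reporter measured as 460/530 nm FRET emission ratio; % is set by controls: 0 for no effect and ±100 for the full control effect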
In short: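 ME-180 SIE-bla cells; overnight plating; cpd + IL-6 40 pM, 5 h, 37 C; LiveBLAzer 2.5 h RT; 460/530 nm emission ratio. Normalized to 300 pM IL-6 and 125 nM JAK inhibitor controls.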

[9] = biological target: Cytochrome P450 1A2 (Homo sapiens) (UniProt P05177); assay: p450-cyp1a2 (AID 410; calls by dose curve; note: potency is the fitted concentration of half-maximal effect;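 for activity change, negative = inhibition: -100% = full effect of reference inhibitor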); details: recombinant CYP1A2, luciferin-ME demethylation, luminescence; series mostly up to 57 µM
In short: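 Human CYP1A2 (20nM) demethylated Luciferin-ME at its Km (100uM) in 100mM KPO4. After 10 min compound preincubation, NADPH regeneration ran the reaction 60 min at room temperature. Luciferin was read by luminescence, normalized to 57 uM furafylline.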

Cytochrome P450 1A2 (Homo sapiens), sequence (P05177 whole entry, looked up): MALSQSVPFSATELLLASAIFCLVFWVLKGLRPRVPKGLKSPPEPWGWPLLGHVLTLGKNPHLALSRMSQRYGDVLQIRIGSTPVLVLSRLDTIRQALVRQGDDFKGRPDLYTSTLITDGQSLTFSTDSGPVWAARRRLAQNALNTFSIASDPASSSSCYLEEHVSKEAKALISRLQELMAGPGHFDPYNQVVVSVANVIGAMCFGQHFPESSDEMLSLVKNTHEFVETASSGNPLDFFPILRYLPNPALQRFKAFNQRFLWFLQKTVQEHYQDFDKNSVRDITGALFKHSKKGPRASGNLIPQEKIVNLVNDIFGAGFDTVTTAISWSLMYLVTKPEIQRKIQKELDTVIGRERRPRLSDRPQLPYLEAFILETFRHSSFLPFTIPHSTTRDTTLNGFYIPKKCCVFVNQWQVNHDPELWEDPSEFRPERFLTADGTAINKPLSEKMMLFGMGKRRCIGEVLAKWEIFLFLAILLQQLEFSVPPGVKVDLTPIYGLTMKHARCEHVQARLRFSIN

Nc1ccn([C@H]2CS[C@@H](CO)O2)c(=O)n1
inactive: Potency [1] > 92 µM | Potency [2] > 92 µM | Potency [3] > 92 µM | Potency [4] > 92 µM | Potency [5] > 92 µM

C[C@]12C=CC(=O)C=C1CC[C@@H]1[C@@H]2[C@@H](O)C[C@@]2(C)[C@H]1CC[C@]2(O)C(=O)COC(=O)CCC(=O)O
inactive: outcome [6] | activity change, negative = inhibition ([7]; at 17.2 µM (top of the series)) 20.1% | outcome [8]

Nc1c(Br)cc(Br)cc1CNC1CCC(O)CC1 (stereo not drawn)
inactive: outcome [6] | activity change, negative = inhibition ([7]; at 17.2 µM (top of the series)) 0.0265% | outcome [8]

Cc1cc(C(=O)NNCc2ccccc2)no1
active: Potency [9] 12.6 µM
inactive: outcome [6] | activity change, negative = inhibition ([7]; at 17.2 µM (top of the series)) 11.8% | outcome [8]

CN=C(NC#N)Nc1ccc(C2=NNC(=O)C[C@@H]2C)cc1
inactive and 39.8 µM (active): Potency [9]
inactive: outcome [6] | activity change, negative = inhibition ([7]; at 38 µM (top of the series)) -1.21% | outcome [8]

CC1(C)S[C@@H]2[C@H](NC(=O)[C@@H](NC(=O)N3CCNC3=O)c3ccccc3)C(=O)N2[C@H]1C(=O)O
inactive: outcome [6] | Potency [9] | activity change, negative = inhibition ([7]; at 17.2 µM (top of the series)) -13.7% | outcome [8]

CCCC(=O)O[C@]1(C(=O)COC(C)=O)CC[C@H]2[C@@H]3C[C@H](F)C4=CC(=O)C=C[C@]4(C)[C@@]3(F)[C@@H](O)C[C@@]21C
inactive: outcome [6] | activity change, negative = inhibition ([7]; at 17.2 µM (top of the series)) -29.7% | outcome [8]

CCCCCCCC/C=C\CCCCCCCC(=O)O
inactive: Potency [1] > 92 µM | Potency [2] > 92 µM | Potency [3] > 92 µM | Potency [4] > 92 µM | Potency [5] > 92 µM

CCN(CC)Cc1cc(Nc2ccnc3cc(Cl)ccc23)ccc1O
inactive: outcome [6] | outcome [8]
